Screens from PubChem BioAssay.
OvCa metastasis: ovarian cancer metastasis inhibition, 3D TME model | AID 1963576 | actives 0.1% (n = 46,000) | SKOV3ip1-GFP adhesion/invasion on 3D omental model, fluorescence | Potency, µM (series often up to 45.8 µM), for the others: at the highest dose activity change, negative = inhibition, actives largely listed as inhibitors;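 also: plate controls were DMSO wells for no effect and tomatine positive control wells for full effect; nearly all actives have a fitted effect of over 65% in size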
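qHTS, 4-pt dose (0.36-46 umol/L); SKOV3ip1-GFP, 1,200 cells/well, no FBS; primary omental fibroblast/mesothelial co-culture 48 h pre-grown; 2 h RT + 16 h 37 C; PBS wash, 4% PFA; GFP count 488/509 nm.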
pS6 MEF inh: mTORC1 pathway inhibition measured by phospho-rpS6 | Tsc2-/- p53-/- MEF, phospho-rpS6 immunofluorescence/PI, 24 h | Potency, µM (doses to about 38.3 µM), for inactives: top-dose activity change, negative = inhibition, usual class: inhibitors | actives 0.78% (n = 44,000);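 also: plate controls were DMSO for no effect and rapamycin for full effect; nearly all actives have a fitted effect of over 50% in size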
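Tsc2-/-, p53-/- mouse embryonic fibroblasts (empty-vector line) exposed to compound 24 hrs at 37 C, fixed, immunostained for phospho-rpS6 and counterstained with propidium iodide. Acumen laser scanning gives % positive cells from Alexa 488/PI ratio, thresholded using 7.5 nM rapamycin; PI count gives viability.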
PMP22 txn: modulates PMP22 transcription in S16 Schwann cells. S16 Pmp22-F2sN Schwann cells, FLuc/NLuc coincidence luminescence, 24 h. Potency, µM (doses to about 57.5 µM), without a hit: at the top dose activity change, negative = inhibition, hits mostly inhibitors. actives 2% (n = 43,000); active = clear falling dose curves in both reporters; inconclusive = both reporters move, but less clearly or upward; inactive = either reporter flat; the % is the NLuc reporter signal
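S16(c9) Schwann cells with FLuc/NLuc coincidence reporter in the Pmp22 3' UTR; compounds pin-transferred, 24 h at 37C. Dual-luciferase read: FLuc first, then NLuc after Stop&Glo, each 10 min at room temperature.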
p53null 32C tox: p53 null cell cytotoxicity, permissive temperature | H1299-neo p53 null cells, ATP luminescence, 24 h, 32C | Potency, µM (doses to about 46.1 µM), for inactives: at the highest dose activity change, negative = cytotoxicity, most hits filed as cytotoxic | actives 0.62% (n = 55,000);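 also: 0% = DMSO only and -100% = full killing by 100 µM tamoxifen; nearly all actives have a fitted effect of over 55% in size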
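We seeded p53-null H1299-neo cells, incubated them overnight at 37C, and added compounds across a range up to 46 uM. After 24 hours at 32C, ATP reagent was applied for 20 min at room temperature and luminescence recorded.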
S16 viability: toxic to S16 Pmp22-F2sN Schwann cells; Potency, µM (highest dose often 57.5 µM), for inactives: top-dose activity change, negative = cytotoxicity, hits mostly cytotoxic; actives 0.48% (n = 43,000); S16 Pmp22-F2sN Schwann cells viability, CellTiter-Glo, 24 h; AID 1508642; also: nearly all actives have a fitted effect of over 65% in size
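Viability was measured by CellTiter-Glo luminescence (15 min, room temperature). This followed 24 h at 37 °C of compound exposure (23 nL pin transfer) in S16 Pmp22-F2sN Schwann cells, 500-1,000 per well.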
p53null 39C kill: selectivity test: cytotoxicity in p53 null cells, nonpermissive temperature; actives 0.97% (n = 55,000); H1299 p53-null (neo) cells, 39C, ATPlite viability, 24 h; Potency, µM (top dose mostly 46.1 µM), inactives show at the top dose activity, negative = cell killing, most hits filed as cytotoxic; AID 904;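 also: 0% = DMSO only and -100% = full killing by 100 µM tamoxifen; nearly all actives have a fitted effect of over 50% in size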
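Concentration-response (up to 46 uM) was run for 24 h at the nonpermissive 39C on H1299-p53A138V or H1299-neo cells. ATP content was measured with ATPlite luminescence. AC50 values were Hill-modeled after normalizing between DMSO and 100 uM tamoxifen killing.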
Active calls of the source: *; i = inactive; ? = inconclusive; . = no result shown. Rows were chosen to be rich in hits. Some 3% of all compounds tested hit in one or more screens of this group. Unless noted, calls follow the shape of the dose curve; as a rule, active = well fitted curve in the direction sought with a large enough effect; inconclusive = small, poorly fitted or top-dose-only effect, or another doubt; inactive = no such curve, though single readings can be large; an effect the other way counts as inactive or inconclusive. Unless noted, % is scaled to controls: 0 for no effect and ±100 for the full control effect; potency is read from the fitted curve at half-maximal effect.

SMILES	OvCa metastasis	pS6 MEF inh	PMP22 txn	p53null 32C tox	S16 viability	p53null 39C kill
COc1ccc(S(=O)(=O)Nc2cccc(-c3ccc(N4CCC(C)CC4)nn3)c2)c(OC)c1	-2%	1%	.	13µM*	.	13µM*
O=C(C1CC1)N1CC[C@@H](Cn2c(-c3ccc(-c4ccc5occc5c4)cc3)nc3cnccc32)C1	-9%	.	.	.	.	.
Cc1cccc(NC(=O)CSc2nc(-c3cccs3)cc(C(F)(F)F)c2C#N)c1	-7%	-3%	15µM*	-20%	?	?
COc1ccccc1N1CCN(C(=O)c2ccc(Nc3nc4ccccc4n4nnnc34)cc2)CC1	-26%	-1%	?	4%	3.5µM*	-15%
Cc1ccc(Nc2nc(Nc3ccc(C)c(C)c3)nc(N3CCOCC3)n2)cc1C	i	1µM*	0%	-4%	?	24%
COc1ccc(NC(=O)Cn2c(SCc3ccc(C)cc3)nc3cccnc32)cc1OC	-4%	-20%	?	3.5µM*	-18%	5µM*
COC(=O)c1c(SCC(=O)Nc2cccc(Cl)c2C)[nH]c2ccccc2c1=O	i	0%	-72%	-15%	-7%	10µM*
Cc1cccc(C(=O)Nc2nc3c(s2)CCCC3)c1	-14%	-5%	-18%	13µM*	-19%	13µM*
O=C(CSc1nc2c(c(=O)[nH]1)CN(Cc1ccc(F)cc1)CC2)Nc1cccc(C(F)(F)F)c1	-2%	-1%	?	0%	14µM*	13%
CCc1ccc(NC(=O)Nc2ccccc2OCc2cc(=O)n3ccccc3n2)cc1	-6%	3%	?	?	0%	2µM*
O=C(CCCCCCNC(=O)c1cnc(N(c2ccccc2)c2ccccc2)nc1)NO	-13%	.	.	.	.	.
CCNC(=O)c1ccc2c(c1)nc1n2CCCCC1	i	2%	1%	?	4%	?
C#CCn1c(=NC(=O)c2ccc3c(c2)OCCO3)sc2cc(OC)c(OC)cc21	-3%	14%	?	6%	3%	-15%
Clc1cccc(-n2nnnc2NCc2ccccc2Oc2ccccn2)c1Cl	1%	.	.	.	.	.
CC(C=CC(=O)NO)=C[C@@H](C)C(=O)c1ccc(N(C)C)cc1	0%	.	.	.	.	.
C[C@@H]1CN(Cc2ccc(F)cc2)[C@@H](C)CN1C(=O)c1cc2c(C(=O)C(=O)N(C)C)cn(C)c2cc1Cl	5%	.	.	.	.	.
Cc1ccc(NS(=O)(=O)c2ccc3[nH]c4c(c3c2)CCCCCC4)cc1Cl	?	-18%	?	61%	-9%	15%
COc1cccc2sc(NC(=O)c3ccc4c(c3)OCCO4)nc12	i	10%	?	7.9µM*	3%	7.9µM*
COc1ccc(Cn2c(C(=O)O)c(CNCc3ccc(SC)cc3)c3ccc(OC)cc32)cc1	i	16µM*	?	4%	?	?
COc1ccc(-c2cc(C(F)(F)F)nc(SCCC(=O)Nc3cc(C)ccc3O)n2)cc1	-4%	-15%	?	-2%	12%	11µM*
COc1ccc(OC)c(NC(=O)c2nnn(CC(=O)Nc3ccc(C(C)C)cc3)c2N)c1	i	16µM*	-27%	-5%	3%	?
COc1ccc(/C=C(\C#N)c2nc(-c3cc4c(ccc5ccccc54)oc3=O)cs2)cc1O	-3%	4%	8.9µM*	-4%	?	6%
CC(C)(C)c1ccc(/C=C/C(=O)Nc2ccc(S(N)(=O)=O)cc2)cc1	-14%	-19%	?	25µM*	?	?
COc1ccccc1Nc1nn2c(=O)c3ccc(C(=O)NCc4cccs4)cc3nc2s1	i	-5%	10µM*	10µM*	7.9µM*	?
COc1cc(NC(=O)c2cc3ccccn3n2)cc(OC)c1OC	1%	-3%	.	-16%	.	-4%
SMILES	OvCa metastasis	pS6 MEF inh	PMP22 txn	p53null 32C tox	S16 viability	p53null 39C kill
COc1ccc(-c2noc(CSc3nnc(C)n3-c3ccc(OC)cc3)n2)cc1	16%	-3%	?	-10%	-11%	-17%
CCOC(=O)c1c(NC(=O)c2ccc(S(=O)(=O)N(C)C)cc2)sc2c1CCN(C)C2	?	?	?	-1%	-7%	-6%
CCCN1C(=O)C(Cc2nc3ccccc3c(=O)n2CC)c2cc(Br)ccc21 (stereo not given)	i	15µM*	?	8%	?	?
N#CCNC(=O)c1ccc(-c2ccnc(Nc3ccc(N4CCOCC4)cc3)n2)cc1	-12%	.	.	.	.	.
COc1ccc(C(=O)Nc2cc(C(F)(F)F)ccc2N2CCN(c3ccccc3)CC2)cc1OC	i	4%	-15%	?	7%	-4%
COc1ccc(CNC(=O)c2cc(-c3ccc(Br)s3)nc3ccccc23)cc1	i	-7%	?	8%	-4%	?
Cc1ccccc1Nc1c(-c2ccc(N3CCOCC3)cc2)nc2ccc(Br)cn12	-15%	3%	-22%	?	0%	10µM*
Cc1ccccc1CN1C(=O)C(O)(CC(=O)c2cccc(Br)c2)c2ccccc21 (stereo not given)	i	-14%	?	?	-24%	32µM*
CCCN(CCC)c1ccc(C2N=C(N)Nc3nc4ccccc4n32)cc1 (stereo not given)	?	-4%	?	?	?	3.2µM*
COc1ccc(NC(=O)C(NC(=O)/C=C\c2ccc3c(c2)OCO3)c2ccccc2)cc1 (stereo not given)	?	10µM*	-24%	1%	-28%	15%
Cc1ccc(NC(=O)CCc2c(C)nn(-c3ccc(N4CCCCC4)nn3)c2C)cc1F	i	-14%	.	?	.	7.9µM*
Cc1ccc(Cc2c(C)nc3c(-c4ccccc4)c(C)[nH]n3c2=O)cc1	27%	2%	?	.	?	.
CCCOc1cccc(C2c3c(-c4ccccc4O)n[nH]c3C(=O)N2Cc2ccco2)c1 (stereo not given)	?	15µM*	?	44%	-2%	18µM*
Fc1ccc(-c2cn3cc(Cc4ccccc4Cl)sc3n2)cc1	-30%	-3%	-4%	?	-1%	7.9µM*
NC1CCC(Nc2nc(Nc3ccc(C(=O)N4CCCCC4)cc3)c3ncn(-c4cccc(F)c4)c3n2)CC1 (stereo not given)	-4%	.	.	.	.	.
CCOc1ccc(S(=O)(=O)NCC(c2ccco2)S(=O)(=O)c2ccc(C)cc2)cc1 (stereo not given)	-1%	1%	?	1%	-2%	-5%
CCCCCCCCCCCCc1ccc(S(=O)(=O)Nc2nncs2)cc1	-13%	.	.	.	.	.
